From the supplement of paper PMC6853941
Unmarked numbers belong to inactive results.

Test system: MCF10A
Experiment: perturbation Mahalanobis distance of morphological profile vs DMSO controls (Mahalanobis distance (SD units)); higher = stronger morphological change, active = 7 or more
Conditions: screen batch: Batch1_Mahalanobis_Distance; 72 h
Description: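 MCF10A cells were seeded onto drugs dispensed acoustically into 384-well plates, using one dose per drug chosen from its human peak plasma concentration, and incubated for 72 h at 37 °C. Cells were stained for DNA, tubulin and mitochondria and imaged; 78 CellProfiler features were extracted, plate-normalised and compared with DMSO wells.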

Row | SMILES | perturbation Mahalanobis distance
1 | Nc1ccc(C(=O)O)c(O)c1 [4-Aminosalicylic Acid] (130.6 µM) | 12.9 (active)
2 | Nc1c2c(nc3ccccc13)CCCC2 [Tacrine] (0.25 µM) | 2.25
3 | C#CCN(C)Cc1ccccc1 [Pargyline] (1.9 µM) | 3.93
4 | COc1cc(Cc2cnc(N)nc2N)cc(OC)c1OC [Trimethoprim] (43.1 µM) | 4.35
5 | Cc1ncc([N+](=O)[O-])n1CCO [Metronidazole] (58.4 µM) | 3.04
6 | C[N+](C)(C)CCOC(N)=O [Carbachol] (37 µM) | 2.88
7 | C[C@@](N)(Cc1ccc(O)c(O)c1)C(=O)O [Methyldopa] (118.4 µM) | 3.81
8 | C[C@H](N[C@@H](CCc1ccccc1)C(=O)O)C(=O)N1CCC[C@H]1C(=O)O [Enalaprilat] (0.67 µM) | 3.78
9 | Nc1nc2ccc(OC(F)(F)F)cc2s1 [Riluzole] (4.3 µM) | 2.51
10 | O=C1C(CCS(=O)c2ccccc2)C(=O)N(c2ccccc2)N1c1ccccc1 (racemic) [(+/-)-Sulfinpyrazone] (41.84 µM) | 3.46
11 | CC1(C)N=C(N)N=C(N)N1c1ccc(Cl)cc1 [Cycloguanil] (3.4 µM) | 2.56
12 | CN(C)CCCN1c2ccccc2Sc2ccc(C(F)(F)F)cc21 [Triflupromazine] (1.4 µM) | 4.75
13 | COCc1c(C(C)C)nc(C(C)C)c(/C=C/[C@@H](O)C[C@@H](O)CC(=O)O)c1-c1ccc(F)cc1 [Cerivastatin] (0.46 µM) | 13.3 (active)
14 | Cc1ccccc1C(=O)Nc1ccc(C(=O)N2CCC[C@@H](O)c3cc(Cl)ccc32)c(C)c1 [Tolvaptan] (11.1 µM) | 2.12
15 | Clc1ccc2c(c1)C(N1CCNCC1)=Nc1ccccc1O2 [Amoxapine] (9.6 µM) | 2.24
16 | CN1C[C@H]2c3ccccc3Oc3ccc(Cl)cc3[C@@H]2C1 [Asenapine] (0.07 µM) | 2.56
17 | CN(C)CC[C@@H](c1ccc(Cl)cc1)c1ccccn1 [Dexchlorpheniramine] (0.15 µM) | 2.03
18 | Cc1ccc(Nc2nccc(N(C)c3ccc4c(C)n(C)nc4c3)n2)cc1S(N)(=O)=O [Pazopanib] (132.6 µM) | 3.25
19 | CCC1(c2ccccc2)NC(=O)N(C)C1=O (stereo not given) [Mephenytoin] (343.8 µM) | 3.16
20 | CO/N=C(\C(=O)N[C@@H]1C(=O)N2C(C(=O)O)=C(CSc3nnnn3C)CS[C@H]12)c1csc(N)n1 [Cefmenoxime] (183.8 µM) | 3.87

Same assay, conditions: screen batch: Batch2_Mahalanobis_Distance; 72 h

Row | SMILES | perturbation Mahalanobis distance
21 | Nc1ccc(C(=O)O)c(O)c1 [4-Aminosalicylic Acid] (130.6 µM) | 13.9 (active)
22 | Nc1c2c(nc3ccccc13)CCCC2 [Tacrine] (0.25 µM) | 2.5
23 | C#CCN(C)Cc1ccccc1 [Pargyline] (1.9 µM) | 3.63
24 | COc1cc(Cc2cnc(N)nc2N)cc(OC)c1OC [Trimethoprim] (43.1 µM) | 3.85
25 | Cc1ncc([N+](=O)[O-])n1CCO [Metronidazole] (58.4 µM) | 2.36
26 | C[N+](C)(C)CCOC(N)=O [Carbachol] (37 µM) | 2.82
27 | C[C@@](N)(Cc1ccc(O)c(O)c1)C(=O)O [Methyldopa] (118.4 µM) | 3.85
28 | C[C@H](N[C@@H](CCc1ccccc1)C(=O)O)C(=O)N1CCC[C@H]1C(=O)O [Enalaprilat] (0.67 µM) | 2.89
29 | Nc1nc2ccc(OC(F)(F)F)cc2s1 [Riluzole] (4.3 µM) | 3.82
30 | O=C1C(CCS(=O)c2ccccc2)C(=O)N(c2ccccc2)N1c1ccccc1 (racemic) [(+/-)-Sulfinpyrazone] (41.84 µM) | 2.61
31 | CC1(C)N=C(N)N=C(N)N1c1ccc(Cl)cc1 [Cycloguanil] (3.4 µM) | 2.22
32 | CN(C)CCCN1c2ccccc2Sc2ccc(C(F)(F)F)cc21 [Triflupromazine] (1.4 µM) | 4.32
33 | COCc1c(C(C)C)nc(C(C)C)c(/C=C/[C@@H](O)C[C@@H](O)CC(=O)O)c1-c1ccc(F)cc1 [Cerivastatin] (0.46 µM) | 13.1 (active)
34 | Cc1ccccc1C(=O)Nc1ccc(C(=O)N2CCC[C@@H](O)c3cc(Cl)ccc32)c(C)c1 [Tolvaptan] (11.1 µM) | 6.06
35 | Clc1ccc2c(c1)C(N1CCNCC1)=Nc1ccccc1O2 [Amoxapine] (9.6 µM) | 3.6
36 | CN1C[C@H]2c3ccccc3Oc3ccc(Cl)cc3[C@@H]2C1 [Asenapine] (0.07 µM) | 2.47
37 | CN(C)CC[C@@H](c1ccc(Cl)cc1)c1ccccn1 [Dexchlorpheniramine] (0.15 µM) | 2.67
38 | Cc1ccc(Nc2nccc(N(C)c3ccc4c(C)n(C)nc4c3)n2)cc1S(N)(=O)=O [Pazopanib] (132.6 µM) | 2.85
39 | CCC1(c2ccccc2)NC(=O)N(C)C1=O (stereo not given) [Mephenytoin] (343.8 µM) | 3.69
40 | CO/N=C(\C(=O)N[C@@H]1C(=O)N2C(C(=O)O)=C(CSc3nnnn3C)CS[C@H]12)c1csc(N)n1 [Cefmenoxime] (183.8 µM) | 4.1
